Source: PubChem (several laboratories)
Efflux pump inh: blocks antifungal efflux pumps in multiplex yeast assay | S. cerevisiae Candida pump triplex, Nile Red efflux | inhibition, % at 10 µM | actives 0.44% (n = 330,000) | AID 485275;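 active means plate passing quality check with inhibition over a set limit, or well fluorescence over plate mean plus 4 SD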;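 further: Nile Red retained in pooled yeast measured as flow cytometry median fluorescence; higher means more Nile Red kept so more efflux inhibition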
UBC9 SUMO inh: blocks human SUMOylation mediated by UBC9 | P63279 | HTRF SUMOylation assay, SAE1/SAE2 + UBC9, in vitro | inhibition, % at 35 µM | actives 0.36% (n = 290,000); in the data active means inhibition above about 50%, passing the limit was not always enough; inconclusive means no clear call, values can overlap the other calls
Target sequence (P63279 whole entry, looked up): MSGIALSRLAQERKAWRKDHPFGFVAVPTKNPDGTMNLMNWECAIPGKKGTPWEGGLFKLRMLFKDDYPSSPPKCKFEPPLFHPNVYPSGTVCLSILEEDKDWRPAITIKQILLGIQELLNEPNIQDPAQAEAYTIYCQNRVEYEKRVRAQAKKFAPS
ALR H2O2 inh: human ALR oxidase inhibition via reduced H2O2 | P55789 | purified ALR, DTT oxidation, H2O2 HRP-luminol luminescence | inhibition, % (no concentration beside the values) | actives 3.8% (n = 290,000);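 active means mean replicate inhibition above about 79%, with every replicate also reaching it, limit read from the data; inconclusive means only one of the two criteria met; inactive means mean below limit and not every replicate reaching it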
Target sequence (P55789 whole entry, looked up): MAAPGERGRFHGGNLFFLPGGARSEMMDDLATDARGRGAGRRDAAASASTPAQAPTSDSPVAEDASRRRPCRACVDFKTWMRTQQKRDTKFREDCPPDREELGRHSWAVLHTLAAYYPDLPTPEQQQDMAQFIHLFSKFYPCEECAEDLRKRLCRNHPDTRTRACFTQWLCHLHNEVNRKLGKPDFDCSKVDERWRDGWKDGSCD
eIF4H FP inh: inhibitors of RNA binding by human eIF4H | Q15056 | eIF4H fluorescence polarization binding assay | inhibition, % at 35 µM | actives 0.94% (n = 290,000);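 further: calls also rest on retests at 20 µM and on dose response follow-up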
PABP polyA inh: blocks human PABP binding to poly(A) RNA | P11940 | actives 1% (n = 290,000) | AID 2014 | inhibition, % at 35 µM | fluorescence polarization;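 further: calls also rest on retests at 20 µM and on dose response follow-up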
MLLE-PAM2 inh: inhibitors of microRNA-mediated deadenylation, human PABP1 MLLE binding; P11940; GST-MLLE / FITC-PAM2 fluorescence polarization; inhibition, % at 20 µM; actives 0.36% (n = 360,000); AID 588489; in the data active means inhibition above about 35%, passing the limit was not always enough
Hits are given with their value; 0 = inactive; ? = inconclusive; - = not tested or not shown; + = active, no number. Most compounds without a hit are left out; they make up all but 4.7% or so of the library. Unless noted, how the calls were made is not given here.

SMILES	Efflux pump inh	UBC9 SUMO inh	ALR H2O2 inh	eIF4H FP inh	PABP polyA inh	MLLE-PAM2 inh
CCCCN(C(=S)NC(=O)c1ccccc1)c1c(N)n(Cc2ccccc2)c(=O)[nH]c1=O	0	0	0	0	0	37.4
O=C(Nc1cccc(Cl)c1N1CCOCC1)c1cc([N+](=O)[O-])ccc1N1CCOCC1	0	0	0	0	0	0
Cc1cc(C)cc(N2C(=O)CSC2c2ccccn2)c1 (stereo not given)	0	0	98.7	0	0	0
COc1cc(CNCCc2ccccc2)cc(Cl)c1OCc1ccccc1	0	0	-	0	0	0
COc1ccc(-c2cc3ccccc3n2CC(O)Cn2nc(C)cc2C)cc1 (stereo not given)	0	0	0	77.7	107.2	0
Cc1nc(SCC(=O)N2CCN(c3ccccc3)CC2)n[nH]1	0	0	99	0	0	0
COc1cccc(-c2cc3c(c4c2ccn4C)C2CCC3C2)c1 (stereo not given)	-	-	-	-	-	0
Cc1ccc(C(=O)N=c2sccn2C)o1	0	0	0	0	0	0
COc1ccc(NS(=O)(=O)c2ccc(F)c(Cl)c2)cn1	0	0	0	?	?	47
COc1ccccc1NC(C)=[N+](C)CCNS(=O)(=O)c1ccc(Cl)cc1	0	0	0	0	74	0
COc1ccccc1Nc1nn2c(=O)c3ccc(C(=O)N4CCCC(C)C4)cc3nc2s1 (stereo not given)	0	0	0	0	0	0
COc1cc(NC(=O)C2CCCN(S(=O)(=O)c3cnc[nH]3)C2)cc(OC)c1 (stereo not given)	0	0	98	0	0	0
Cc1cccc(NC(=S)NC(=O)c2ccco2)c1C	0	0	0	0	0	0
CCCc1c(C)[nH]c2ccc(C(=O)O)cc2c1=S	-	0	-	56.0	55.2	0
O=C(O)C1CCN(S(=O)(=O)c2ccc(N3CCC(O)CC3)c([N+](=O)[O-])c2)CC1	0	0	0	0	0	0
CC1CCCN(C(=O)N2c3ccccc3Sc3ccccc32)C1 (stereo not given)	0	0	0	0	0	0
COc1ccc(-c2ccc(SCC(=O)NCc3ccco3)nn2)cc1OC	0	0	-	0	0	0
COc1ccccc1CN1C[C@@H]2C[C@@H](c3ccc(C)c(C)c3)N3CCC[C@@]23C1=O	0	0	0	0	0	0
Cn1c(=O)c2[nH]c(COc3ccccc3)nc2n(C)c1=O	-	-	-	-	-	63
COc1ccc([C@H]2CC(=O)C=C(c3ccc(C)c4ccccc34)C2)cc1	0	-	0	-	-	0
C=CCN1C(=O)CSC1=Nc1ccc(O)cc1	0	0	99	0	0	0
O=C(O)c1cccc2c3c([nH]c12)CCCC3	0	0	86.6	0	0	0
COc1ccc(C2CC(c3c(O)cc(C)oc3=O)=NCCS2)c(OC)c1 (stereo not given)	0	0	0	73.8	76.5	0
COc1ccccc1CNC(=O)c1cnccn1	0	0	0	0	3.6	0
CCN1/C(=C/c2cc[n+](CCCS(=O)(=O)[O-])c3ccccc23)Sc2ccccc21	0	0	0	97.0	0	0
SMILES	Efflux pump inh	UBC9 SUMO inh	ALR H2O2 inh	eIF4H FP inh	PABP polyA inh	MLLE-PAM2 inh
O=C(CCc1ccccc1)NCCSc1ccccc1	0	0	0	0	0	0
O=C(Nc1ccc(Cl)cc1)C1CCCN(S(=O)(=O)c2cnc[nH]2)C1 (stereo not given)	0	0	96	0	0	0
CCCCc1nnc(NC(=O)C(C)Sc2nc(O)c(Cc3ccccc3)c(=O)[nH]2)s1 (stereo not given)	0	0	0	0	0	0
COc1cc(/C=C/C(=O)OCC(=O)Nc2cc(S(=O)(=O)N3CCCC3)ccc2Cl)cc(OC)c1OC	0	-	-	-	-	0
CCOc1ccc(C2Nc3ccccc3NC3=C2C(=O)CC(C)(C)C3)cc1OC (stereo not given)	0	0	98	0	0	0
O=C1c2c(O)cc(O)cc2O[C@@]12c1c(cc(O)c3c1O[C@H](c1ccc(O)cc1)[C@@H](O)C3)O[C@@H]2c1ccc(O)cc1	0	0	99.0	0	0	0
NS(=O)(=O)c1ccc(NC(=S)NNC(=O)c2ccc(Br)o2)cc1	0	0	94.9	0	0	0
C=CCn1c(N)cc(=O)nc1SCC(=O)Nc1ccc2ccccc2c1	0	0	99	0	0	0
O=C(CCC(=O)c1cccs1)NCc1cccc(C(F)(F)F)c1	0	-	0	-	-	0
Cn1c(CN2CCN(c3ccc(Cl)cc3)CC2)nc2ccccc21	0	0	0	0	0	0
O=C1c2ccccc2NC(c2ccccc2O)N1O (stereo not given)	0	0	91	0	0	0
O=C(Nc1ccc(F)cc1)C(NC1CCCCC1)c1ccccc1 (stereo not given)	0	0	-	2.7	56.3	0
CCOc1ccc(C(O)c2nccn2Cc2ccccc2)cc1 (stereo not given)	0	0	0	0	0	0
CC(C)[C@H](NC(=O)c1ccco1)C(=O)OCC(=O)c1ccc2c(c1)NC(=O)CO2	0	0	100	0	0	0
O=C1CC(=O)Nc2cc(S(=O)(=O)N3CCN(c4ccc([N+](=O)[O-])cc4)CC3)ccc2N1	0	0	0	70	0	0
O=C(O)C1Nc2ccc(OC(F)(F)F)cc2C2C=CCC12 (stereo not given)	0	-	96.8	-	-	-
Cc1ccc(NC(=O)CSc2nc(O)cc(=O)n2C)cc1	0	0	99	0	0	0
CC1CCCC(NC(=O)COC(=O)CSc2ccc3ccccc3c2)C1C (stereo not given)	0	0	99	0	0	0
NC(=O)C1CCCCc2c1[nH]c1ccc(Cl)cc21 (stereo not given)	0	0	97.8	0	0	0
C[C@H](NC(=O)c1ncn2c1C(=O)NC[C@@H]2C)c1ccccc1	-	-	-	-	-	0
COCCNC(=O)CCC1CCN(Cc2cccc(Oc3ccccc3)c2)CC1	0	0	0	0	0	0
C[n+]1c2n(c3ccccc31)N=C(c1ccc(Br)cc1)CS2	0	0	99	0	0	0
CC1(C)CC(=O)C2=C(C1)Nc1ccccc1NC2c1cc(Cl)ccc1O (stereo not given)	0	0	-	0	0	0
O=C(Nc1ccccc1N1CCCC1)c1cccc(Cl)c1Cl	0	0	98.3	0	0	0
CCCCCn1c(SCC(=O)CC(=O)OCC)nc2cc(C(=O)N3CCC(C(N)=O)CC3)ccc2c1=O	0	0	91.2	0	0	0
SMILES	Efflux pump inh	UBC9 SUMO inh	ALR H2O2 inh	eIF4H FP inh	PABP polyA inh	MLLE-PAM2 inh
COC(=O)C(C)(C(=O)OC)c1ccccc1[N+](=O)[O-]	0	0	0	?	66.7	0
O=C(CSc1ccc(F)cc1)N1CCN(S(=O)(=O)c2ccccc2)CC1	0	0	-	0	0	0
O=C(Nc1ccccc1N1CCCC1)c1ccccc1F	0	0	98.4	0	0	0
Oc1ccc2cc(Br)ccc2c1CN1CCCC1	0	0	76.5	0	0	0
Cc1c(Cl)c(-c2n[nH]c(=S)n2CC(C)C)nn1C	0	0	92.6	0	0	0
O=C(CN1CCN(S(=O)(=O)c2ccc(Cl)cc2)CC1)NC1CC1	0	0	0	0	0	0
CC(C)(C)[C@H]1C=C(C(=O)O)O[C@@H](OCc2ccc(CO)cc2)C1	0	-	0	-	-	0
O=C(CCCCCCCC(=O)c1ccccc1)c1ccccc1	0	0	0	0	0	0
Cc1cccc(N=C2NC(=O)/C(=C/C=C/c3ccco3)S2)c1C	0	58.3	-	0	+	0
